Screening data as filed in PubChem BioAssay.
A selection: hits, their analogues and other compounds. The true share with any hit is near 2.9%.
S1P4 agonist – human S1P4 receptor agonism. 220,000 compounds, 0.35% hits. O95977. S1P4-expressing cell line, agonist reporter assay. AID 1509. activation, % at 4.98 µM; in the data active means activation above about 11%
Target sequence (O95977 whole entry, looked up): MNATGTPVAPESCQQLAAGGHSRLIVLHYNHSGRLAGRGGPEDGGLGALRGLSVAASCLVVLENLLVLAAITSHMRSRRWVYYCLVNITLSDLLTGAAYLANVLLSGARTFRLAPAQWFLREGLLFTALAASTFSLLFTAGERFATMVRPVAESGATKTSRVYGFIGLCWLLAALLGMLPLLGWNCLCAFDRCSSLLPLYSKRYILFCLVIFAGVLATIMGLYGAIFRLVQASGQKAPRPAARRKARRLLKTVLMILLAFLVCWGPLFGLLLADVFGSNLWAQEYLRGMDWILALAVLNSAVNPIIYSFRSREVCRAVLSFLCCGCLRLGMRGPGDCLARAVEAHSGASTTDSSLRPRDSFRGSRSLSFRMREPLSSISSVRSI
Hsp70 act – Hsp70 transcriptional activation, primary screen; HeLa Hsp70 promoter luciferase reporter, luminescence; scaled: vehicle 0, proteasome-inhibitor control 100%; activation, % at 10 µM; 200,000 compounds, 0.04% hits; AID 1203;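 active means activation above the mean across all tested compounds plus 3 SD, cutoff set per campaign, cut at about 5.5% in these data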
HSF1 inhib – HSF1 inhibition; NIH3T3-HGL HSE-luciferase, MG132-induced, luminescence 8 h; hits give low values; activity change, negative = inhibition, % at 7.5 µM (by protocol); 300,000 compounds, 0.77% hits; AID 2098;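 active means more than half of replicate wells show activity change below -50%, luminescence cut by over half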;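 further: luciferase reports HSF-1 transcriptional activity via heat shock element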
S1P3 antag – blocks the human S1P3 receptor; CHO S1P3 NFAT-BLA reporter, FRET fluorescence, antagonist mode; Q99500; inhibition, % at 4.98 µM; 170,000 compounds, 0.27% hits;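 active means inhibition above the plate cutoff, the mean inhibition of test wells on that plate plus 3 SD, cut at about 28% in these data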;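 further: cells challenged with S1P at its EC80 of 0.8 µM; blue over green emission ratio from cleaved BLA substrate after 4 h stimulation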
Target sequence (Q99500 whole entry, looked up): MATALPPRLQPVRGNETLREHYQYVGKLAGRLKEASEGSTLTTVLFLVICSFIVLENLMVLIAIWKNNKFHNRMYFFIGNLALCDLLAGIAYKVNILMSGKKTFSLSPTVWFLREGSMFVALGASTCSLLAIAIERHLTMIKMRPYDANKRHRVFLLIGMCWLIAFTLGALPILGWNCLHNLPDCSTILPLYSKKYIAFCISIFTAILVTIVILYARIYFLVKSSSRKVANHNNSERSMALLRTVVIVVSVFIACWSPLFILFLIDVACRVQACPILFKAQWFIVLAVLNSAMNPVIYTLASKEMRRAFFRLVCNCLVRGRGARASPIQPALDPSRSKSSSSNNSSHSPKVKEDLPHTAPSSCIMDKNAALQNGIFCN
HSF-1 act – increases HSF-1 driven luciferase reporter signal | NIH3T3-HGL HSF-1 luciferase reporter, MG132, 8 h; 100% = twice DMSO control signal | activation, % at 9 µM | 300,000 compounds, 1.7% hits;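 active means mean replicate activation of at least 50% with a set share of replicates each reaching 50%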
S1P4 antag – human S1P4 receptor antagonism | S1P4-expressing cells, antagonist mode, reporter read-out | inhibition, % at 4.98 µM | 220,000 compounds, 0.26% hits; in the data active means inhibition above about 29%
Large screens that a line does not name were inactive.

N=c1c2c(ncn1CCCO)Oc1c(ccc3ccccc13)C2c1ccccc1 (stereo unspecified)	HSF1 inhib -66 (no result: Hsp70 act)
CC1CCCN(c2ncnc3c2cnn3-c2ccc(Cl)cc2)C1 (stereo unspecified)	HSF1 inhib -90 (no result: S1P4 agonist, Hsp70 act, S1P4 antag)
CC(C)Nc1nc(NC(C)C)nc(SCCOC(=O)Nc2ccc(Cl)cc2Cl)n1	none
CCN(CC)CC(=O)n1c2c(c3ccccc31)CCCC2	none
O=[N+]([O-])c1ccc(N/N=C/c2cn(-c3ccccc3)nc2-c2ccccc2)cc1	HSF-1 act 63.5 (no result: S1P3 antag)
CCOC(=O)c1ccc(-n2c(C)nc3ccc(Br)cc3c2=O)cc1	none (no result: Hsp70 act)
Cn1cc(CCNC(=O)CC2C(=O)NCCN2Cc2cccc(Oc3ccccc3)c2)cn1 (stereo unspecified)	HSF1 inhib -69
O=C(NNC1=C(C(=O)C(F)(F)F)CCC1)c1ccccc1O	none (no result: S1P3 antag)
COc1cc(C(=O)Nc2ccc(S(=O)(=O)N(C)c3ccccc3)cc2)cc(OC)c1OC	HSF-1 act 102.0
Cc1snc2sc(C(=O)c3ccc(Br)cc3)c(N)c12	none (no result: S1P3 antag)
O=C1C(=O)N(CCCc2ccccc2)c2ccccc21	none (no result: S1P4 agonist, Hsp70 act, S1P3 antag, S1P4 antag)
O=C(CC1Nc2ccccc2NC1=O)NCc1cccnc1 (stereo unspecified)	S1P3 antag 101.9
CCCCCCN=C(C)c1ccccc1O	none (no result: Hsp70 act)
COc1cc(N=Nc2ccc3ccccc3c2)ccc1O	HSF-1 act 55.3 (no result: S1P4 agonist, Hsp70 act, S1P3 antag, S1P4 antag)
CCc1ccc(C(C)NC(=O)c2ccc3c(c2)OCO3)cc1 (stereo unspecified)	none (no result: S1P4 agonist, Hsp70 act, S1P3 antag, S1P4 antag)
O=C(/C=C/c1cccnc1)/C=C/c1cccnc1	S1P4 antag 98 (no result: Hsp70 act, HSF1 inhib, HSF-1 act)
CCCCCn1c(N2CCN(c3cccc(Cl)c3)CC2)nc2c1c(=O)[nH]c(=O)n2C	HSF-1 act 111
COc1ccc(C2c3c(ncn(Cc4ccco4)c3=N)Oc3ccc4ccccc4c32)cc1 (stereo unspecified)	HSF-1 act 69.4
CCCC(=O)Nc1c(-c2cccc(OC)c2)c(=O)c2ccccc2n1C	none (no result: S1P4 agonist, Hsp70 act, S1P3 antag, S1P4 antag)
CCOc1ccc(/C=C/C(=O)NCc2ccccc2)cc1	none
O=C(CCS(=O)(=O)c1ccccc1)Nc1ccccn1	HSF-1 act 59 (no result: S1P4 agonist, Hsp70 act, S1P3 antag, S1P4 antag)
COc1ccc(OC)c2sc(N3CCc4ccccc4C3)nc12	HSF-1 act 127.8
COc1cccc(/C=N/Nc2ccc([N+](=O)[O-])cn2)c1O	HSF-1 act 96 (no result: S1P4 agonist, Hsp70 act, S1P3 antag, S1P4 antag)
CCN1C(=O)c2ccccc2S(=O)c2ccc(C(=O)NCc3ccc(OC)cc3)cc21 (stereo unspecified)	HSF1 inhib -86.5 (no result: S1P4 agonist, Hsp70 act, S1P3 antag, S1P4 antag)
COc1ccccc1OCCNC(=O)Cc1ccc(S(=O)(=O)N2CCOCC2)s1	none (no result: S1P4 agonist, Hsp70 act, S1P3 antag, S1P4 antag)
CCCC(C)C(=O)Nc1ncc(S(=O)(=O)c2ccc([N+](=O)[O-])cc2)s1 (stereo unspecified)	none (no result: S1P4 agonist, Hsp70 act, S1P3 antag, S1P4 antag)
NS(=O)(=O)c1ccc(CCNC(=O)c2ccc([N+](=O)[O-])s2)cc1	HSF-1 act 93.7 (no result: S1P4 agonist, Hsp70 act, S1P3 antag, S1P4 antag)
CCn1c(SCC(=O)N/N=C(\C)c2ccco2)nnc1-c1ccccc1	none
O=C(CCC1CCCCC1)NCc1ccncc1	S1P3 antag 82.5
COc1ccc(-c2csc3nc(-c4ccc(C)cc4)oc(=O)c23)cc1OC	none
CC(C)(C)NC(=O)c1oc2ccccc2c1COc1ccccc1	none
CCNc1c(NS(=O)(=O)c2ccc([N+](=O)[O-])cc2)c(=O)oc2ccccc12	none (no result: S1P4 agonist, Hsp70 act, S1P3 antag, S1P4 antag)
COc1cc(OC)c(OC)cc1/C=N/NC(=S)NCC1CCCO1 (stereo unspecified)	HSF1 inhib -70 (no result: S1P3 antag)
O=C(Nc1ccccc1C(=O)OCC(=O)c1c[nH]c2ccccc12)c1ccco1	HSF-1 act 104.9
CCOc1cc(/C=N/NC(=O)CN(CCc2ccccc2)S(=O)(=O)c2ccc(NC(C)=O)cc2)ccc1O	HSF1 inhib -88.6
CS(=O)(=O)N1CCC(Oc2ccccc2C(=O)N2CCC[C@H]2CO)CC1	none (no result: S1P4 agonist, Hsp70 act, S1P3 antag, S1P4 antag)
CC1=C/C(=N\NC(=O)c2ccc(O)cc2)CC1	none
CC(C)(C)c1ccc(OCCCC(=O)Nc2ccc(S(N)(=O)=O)cc2)cc1	HSF-1 act 56
Cc1ccc(-c2nnc(COC(=O)c3cccs3)o2)cc1	none (no result: S1P4 agonist, Hsp70 act, S1P3 antag, S1P4 antag)
O=C(Nc1ccc(F)c(Cl)c1)C1CC2CCC1C2 (stereo unspecified)	HSF-1 act 70.0 (no result: S1P4 agonist, Hsp70 act, S1P3 antag, S1P4 antag)
COc1ccc(/C=C2\SC(=S)N(CCC(=O)Nc3cccc(O)c3)C2=O)cc1	HSF-1 act 92.1 (no result: S1P4 agonist, Hsp70 act, S1P3 antag, S1P4 antag)
CCC1(c2ccccc2)NC(=S)N(c2ccc(C)cc2)N1 (stereo unspecified)	none
OCCN1CCN(c2nc(-c3ccccc3)c3cc(Br)ccc3n2)CC1	none (no result: S1P4 agonist, Hsp70 act, S1P3 antag, S1P4 antag)
CCc1ccc(C(=O)N/N=C(\C)c2ccncc2)s1	HSF1 inhib -74 (no result: S1P4 agonist, Hsp70 act, S1P3 antag, S1P4 antag)
Cc1ccc(C2CCN(C(=S)NC(C)(C)C)C2)cc1 (stereo unspecified)	HSF1 inhib -66.4
COc1cccc(CNC(=O)c2ccccc2SCC(=O)N2CCCC2)c1	none (no result: S1P4 agonist, Hsp70 act, S1P3 antag, S1P4 antag)
Cc1c(OCC(=O)NCCCn2ccnc2)ccc2c3c(c(=O)oc12)CCCC3	HSF-1 act 57 (no result: S1P4 agonist, Hsp70 act, S1P3 antag, S1P4 antag)
CC(CCc1ccccc1)NC(=O)C1CCN(S(=O)(=O)N2CCOCC2)CC1 (stereo unspecified)	none
COc1ccc(CCC(=O)OCC(=O)N(CC(C)C)c2c(N)n(Cc3ccccc3)c(=O)[nH]c2=O)cc1	none (no result: S1P4 agonist, Hsp70 act, S1P3 antag, S1P4 antag)
Cc1ccc(C(=O)c2sc3nsc(C)c3c2N)cc1	HSF-1 act 61 (no result: S1P3 antag)
CC1CCCN(C(=O)CSc2nnc(-c3ccc(O)cc3)o2)C1 (stereo unspecified)	HSF1 inhib -57 (no result: S1P4 agonist, Hsp70 act, S1P3 antag, S1P4 antag)
O=C(Nc1ccc2c(c1)Cc1ccccc1-2)c1ccco1	HSF-1 act 56.2 (no result: S1P3 antag)
CC(/C=N/NC(=O)c1ccco1)=C\c1ccccc1	HSF-1 act 55
COc1cc(S(=O)(=O)NCCCN2CCOCC2)ccc1-n1cnnn1	none
Cc1noc(C)c1C(=O)N1CCC(Cc2ccccc2)CC1	none
CCOc1ccccc1OC(=O)c1ccco1	none
O=C(CCc1ccccc1)NCCc1ccc(F)cc1	none (no result: S1P4 agonist, Hsp70 act, S1P3 antag, S1P4 antag)
COc1ccc(C(C(=O)NCC2CCCO2)N(Cc2cccs2)C(=O)c2snc(C(N)=O)c2N)cc1 (stereo unspecified)	none (no result: S1P4 agonist, Hsp70 act, S1P3 antag, S1P4 antag)
COc1cccc(C2C(C(N)=O)=C(C)Nc3nc(-c4cccc(Cl)c4)nn32)c1 (stereo unspecified)	HSF-1 act 99
O=S(=O)(c1ccc(Cl)cc1)N1CCSC1c1ccco1 (stereo unspecified)	none (no result: HSF1 inhib, HSF-1 act)
Cc1ccccc1-c1nc(CS(=O)CC(=O)NC(C)CCc2ccccc2)c(C)o1 (stereo unspecified)	none (no result: S1P4 agonist, Hsp70 act, S1P3 antag, S1P4 antag)
Cn1nc(CC(=O)N2CCN(c3ccccc3)CC2)c2ccccc2c1=O	none
CCOC(=O)c1cnc2ccc(C(=O)OC)cc2c1NCCN1CCOCC1	none
COc1ccc(N(CC(=O)NCCC2=CCCCC2)S(=O)(=O)c2ccccc2)c(OC)c1	none
Fc1cccc(/C=N/Nc2nc3ccccc3[nH]2)c1	none
Cc1ccc(OCC(=O)N2CCc3ccccc3C2)c(Br)c1	HSF-1 act 76.1 (no result: S1P4 agonist, Hsp70 act, S1P3 antag, S1P4 antag)
O=C1/C(=C/c2cccc(Br)c2)SC(=S)N1/N=C/c1cc([N+](=O)[O-])ccc1O	none (no result: Hsp70 act)
COC(=O)CCC(=O)NC(=S)Nc1ccccc1F	none
